VDR inhibitor: inhibitors of human vitamin D receptor | VDR-SRC2-3 peptide fluorescence polarization, 2 h | 0.93% of 400,000 active | Potency, µM, usual class: inhibitors
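Signal is fluorescence polarization, reporting how far test compounds block the interaction of VDR with the SRC2-3 coregulator peptide after a 2 h room-temperature incubation.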
JMJD2A Tudor: inhibitors of human JMJD2A Tudor domain; AlphaScreen JMJD2A-Tudor / H3K4me3 peptide binding; Potency, µM (titrated, usually from 114 µM), usual class: inhibitors; 4.4% of 390,000 active; note: nearly all actives have a fitted effect of over 50% in size
HP1b chromo inh: inhibitors of HP1-beta chromodomain binding to methylated histone tails; P83916; AlphaScreen HP1-beta / biotin-H3K9me3 peptide binding; Potency, µM (top dose mostly 114 µM), usual class: inhibitors; 0.56% of 390,000 active; AID 540317; note: nearly all actives have a fitted effect of over 70% in size
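Compound inhibition of the preformed complex between 50 nM HP1-beta and 50 nM biotinylated H3K9me3 peptide was read by AlphaScreen. Buffer was PBS pH 7.4 with 0.01% Tween-20. Incubations ran 30 min at room temperature, with 10 ug/mL donor/acceptor beads.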
G9a block: inhibitors of human histone lysine methyltransferase G9a | Q96KQ7 | G9a H3K9 monomethylation, AlphaScreen, 2 h | Potency, µM (highest dose often 102 µM), most hits filed as inhibitors | 8.8% of 350,000 active; note: nearly all actives have a fitted effect of over 75% in size
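AlphaScreen detection with an anti-monomethyl H3K9 antibody quantified product after a 2 h room-temperature reaction containing 500 nM biotinylated H3K9 peptide, 20 µM SAM and 20 nM enzyme, which had been preincubated 15 min with compound.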
BAZ2B inh: blocks human BAZ2B | Q9UIF8 | AlphaScreen BAZ2B-H3K14Ac peptide displacement | Potency, µM (titrated, usually from 114 µM), usual class: inhibitors | 4.4% of 360,000 active | AID 504333; note: nearly all actives have a fitted effect of over 60% in size
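BAZ2B 50 nM plus b-H3(5-23)K14Ac 50 nM, PBS pH 7.4/0.01% Tween-20, 30 min RT; compound added (max 110 uM), 30 min RT; streptavidin donor/Ni-chelate acceptor beads 10 ug/mL final, 20 min dark; AlphaScreen read.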
PLK1 PBD block: inhibitors of human PLK1 polo-box domain binding; P53350; Plk1 PBD binding of FITC phosphopeptide, fluorescence polarization; Potency, µM, most hits filed as inhibitors; 2.8% of 360,000 active; AID 720504; note: series mostly up to about 57 µM; nearly all actives have a fitted effect of over 65% in size
Target sequence (P53350 whole entry, looked up, the tested form may be a part): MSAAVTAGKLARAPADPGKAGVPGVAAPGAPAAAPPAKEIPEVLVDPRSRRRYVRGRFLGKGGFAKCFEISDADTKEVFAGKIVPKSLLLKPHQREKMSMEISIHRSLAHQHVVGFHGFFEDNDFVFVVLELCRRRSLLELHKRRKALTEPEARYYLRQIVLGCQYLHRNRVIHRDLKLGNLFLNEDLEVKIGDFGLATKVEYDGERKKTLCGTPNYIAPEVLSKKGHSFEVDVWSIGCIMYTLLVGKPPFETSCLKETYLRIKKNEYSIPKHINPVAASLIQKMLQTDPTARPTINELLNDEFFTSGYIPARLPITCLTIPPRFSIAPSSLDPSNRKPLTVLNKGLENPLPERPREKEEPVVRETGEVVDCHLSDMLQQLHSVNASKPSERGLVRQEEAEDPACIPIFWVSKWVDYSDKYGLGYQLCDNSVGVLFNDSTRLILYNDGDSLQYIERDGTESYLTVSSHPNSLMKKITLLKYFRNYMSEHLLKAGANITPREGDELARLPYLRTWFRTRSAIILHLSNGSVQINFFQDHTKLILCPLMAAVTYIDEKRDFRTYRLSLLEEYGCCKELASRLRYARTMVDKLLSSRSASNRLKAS
Numbers stand for hits; [ ] = remark or other dose. In the library only some 11% were active in any assay of this set; here they are far more common. Calls come from the whole dose curve; as a rule, active = well fitted curve in the direction sought with a large enough effect; inconclusive = small, poorly fitted or top-dose-only effect, or another doubt; inactive = no such curve, though single readings can be large; an effect the other way counts as inactive or inconclusive.

How did CCOc1ccc(Cc2c(C)[nH]c3ccc(C(=O)O)cc3c2=S)cc1 do in these assays?
VDR inhibitor: inactive; JMJD2A Tudor: 25.1µM; HP1b chromo inh: inactive; G9a block: 12.6µM; BAZ2B inh: inactive; PLK1 PBD block: inactive

How did O=C1CCn2c1c(O)c1ccccc1c2=O do in these assays?
VDR inhibitor: inactive; JMJD2A Tudor: 35µM; HP1b chromo inh: inactive; PLK1 PBD block: inactive

What do the screens show for `CC1CCN(CC(=O)Nc2ccc(S(=O)(=O)N3CCCC(C)C3)cc2)CC1` (stereo not drawn)?
VDR inhibitor: inactive; JMJD2A Tudor: inactive; HP1b chromo inh: inactive; BAZ2B inh: inactive; PLK1 PBD block: inactive

What do the screens show for `Cc1ccc(CNc2ccc(O)cc2)cc1`?
VDR inhibitor: 20µM; JMJD2A Tudor: 50.1µM; HP1b chromo inh: inactive; G9a block: inconclusive; BAZ2B inh: 31.6µM; PLK1 PBD block: inconclusive

What do the screens show for `CS(=O)(=O)c1ccc(Cl)c(NC(=O)Cc2ccccc2F)c1`?
VDR inhibitor: 79µM; JMJD2A Tudor: 22µM; HP1b chromo inh: inactive; G9a block: inactive; BAZ2B inh: inactive; PLK1 PBD block: 27µM

How did COc1ccc(-n2c(=O)c3sc4ccccc4c3n(CC(=O)NCc3ccccc3)c2=O)cc1 do in these assays?
VDR inhibitor: inactive; JMJD2A Tudor: inactive; HP1b chromo inh: inactive; G9a block: inactive; BAZ2B inh: inactive

Results for O=C(Nc1ccccc1)Nc1ccc(Cl)c(S(=O)(=O)N2CCOCC2)c1 ?
VDR inhibitor: inactive; JMJD2A Tudor: inactive; HP1b chromo inh: inactive; G9a block: inactive; BAZ2B inh: inactive; PLK1 PBD block: inactive

What do the screens show for `CCCCCc1nn2cc(-c3ccccc3)nc2s1`?
VDR inhibitor: inactive; JMJD2A Tudor: inactive; HP1b chromo inh: inactive; G9a block: inactive; BAZ2B inh: inactive

How did CCn1c(SCC(=O)NC2CCCC2)nnc1C(C)NC(=O)c1ccccc1Br (stereo not drawn) do in these assays?
VDR inhibitor: inactive; JMJD2A Tudor: inactive; HP1b chromo inh: inactive; G9a block: inactive; BAZ2B inh: inactive; PLK1 PBD block: inactive

What do the screens show for `Cc1csc2nc(CCNS(=O)(=O)c3ccc4c(c3)OCCO4)cn12`?
VDR inhibitor: inactive; JMJD2A Tudor: inactive; HP1b chromo inh: inactive; G9a block: 50µM; BAZ2B inh: inactive; PLK1 PBD block: inactive

How did CC(C)CNC(=S)N1CCN(Cc2ccc3c(c2)OCO3)CC1 do in these assays?
VDR inhibitor: inactive; JMJD2A Tudor: 20µM; HP1b chromo inh: 25µM; G9a block: 16µM; BAZ2B inh: 22µM; PLK1 PBD block: inactive

What do the screens show for `COc1cccc(-n2c(C)cc(/C=C3\C(=N)N4N=C(CC(=O)N5CCOCC5)SC4=NC3=O)c2C)c1`?
VDR inhibitor: inactive; JMJD2A Tudor: inactive; HP1b chromo inh: inactive; G9a block: inactive; BAZ2B inh: 50µM; PLK1 PBD block: inactive

Results for COc1cccc(Nc2nc(-c3sc(C)nc3C)cs2)c1 ?
VDR inhibitor: inactive; JMJD2A Tudor: inconclusive; HP1b chromo inh: inactive; BAZ2B inh: inconclusive; PLK1 PBD block: inactive

How did C=CCn1c(SCC(=O)N(C)c2c(N)n(Cc3ccccc3)c(=O)[nH]c2=O)nnc1-c1ccccc1OC do in these assays?
VDR inhibitor: inactive; JMJD2A Tudor: inactive; HP1b chromo inh: inactive; G9a block: inactive; BAZ2B inh: inactive; PLK1 PBD block: inactive

What do the screens show for `C/C(=N\N=C(c1ccccc1)c1ccccc1)c1cccs1`?
VDR inhibitor: inactive; JMJD2A Tudor: inactive; HP1b chromo inh: inactive; G9a block: inactive; BAZ2B inh: inconclusive; PLK1 PBD block: inactive

What do the screens show for `COc1cccc(C2C(C(C)=O)=C(O)C(=O)N2Cc2ccco2)c1` (stereo not drawn)?
VDR inhibitor: inactive; JMJD2A Tudor: inconclusive; HP1b chromo inh: inconclusive; G9a block: inactive[12.7 µM]; BAZ2B inh: inconclusive; PLK1 PBD block: 23.8µM

How did CCN(CC)c1ccc(N=CN2CCOCC2)cc1 do in these assays?
VDR inhibitor: inactive; JMJD2A Tudor: 79µM; HP1b chromo inh: inconclusive; G9a block: 11µM; BAZ2B inh: inconclusive; PLK1 PBD block: inactive

What do the screens show for `COc1ccc(C(=O)N2CCC(c3ccncc3)CC2)cc1OC`?
VDR inhibitor: inactive; JMJD2A Tudor: inactive; HP1b chromo inh: inactive; G9a block: inactive; BAZ2B inh: inactive

What do the screens show for `CCCNC(=O)Cn1c(=O)n(CC2CCC(C(=O)NC)CC2)c(=O)c2sccc21` (stereo not drawn)?
VDR inhibitor: inactive; JMJD2A Tudor: inactive; HP1b chromo inh: inactive; G9a block: inactive; BAZ2B inh: inactive

Results for CC(NS(=O)(=O)c1ccc2c(c1)c(=O)n(C)c(=O)n2C)C(=O)NC1CCCCC1 (stereo not drawn) ?
VDR inhibitor: inactive; JMJD2A Tudor: inactive; HP1b chromo inh: inactive; BAZ2B inh: inactive; PLK1 PBD block: 27µM

Results for Cc1ccccc1NS(=O)(=O)c1ccc(C(=O)NCC(c2ccco2)N2CCCCC2)cc1 (stereo not drawn) ?
VDR inhibitor: inactive; JMJD2A Tudor: inactive; HP1b chromo inh: inactive; G9a block: inactive; BAZ2B inh: inactive; PLK1 PBD block: inactive

How did COc1cccc(/C=C2\SC(=S)N(CCC(=O)N3CCCCC3CCO)C2=O)c1 (stereo not drawn) do in these assays?
VDR inhibitor: inactive; JMJD2A Tudor: inconclusive; HP1b chromo inh: inconclusive; G9a block: 56µM; BAZ2B inh: 32µM; PLK1 PBD block: inactive

What do the screens show for `Cc1ccc(C)c(N(C)C(=O)c2cc3c(=O)[nH]c4ccc(C)cc4c3s2)c1`?
VDR inhibitor: inactive; JMJD2A Tudor: inactive; HP1b chromo inh: inactive; G9a block: inactive; BAZ2B inh: inactive; PLK1 PBD block: inactive

What do the screens show for `Cc1ccc(/C=C/C(=O)c2ccccc2)cc1`?
JMJD2A Tudor: inactive; G9a block: inactive[12.7 µM]; BAZ2B inh: inactive; PLK1 PBD block: inactive

How did O=C1/C(=C\c2cc(Cl)c(O)c(Cl)c2)SC(=S)N1Cc1ccccc1 do in these assays?
VDR inhibitor: inactive; JMJD2A Tudor: 50µM; HP1b chromo inh: inconclusive; G9a block: 14µM; BAZ2B inh: 50µM; PLK1 PBD block: inactive

What do the screens show for `COc1ccccc1NC(=O)Nc1nc(CC(=O)Nc2ccc(N(C)C)cc2)cs1`?
VDR inhibitor: inactive; JMJD2A Tudor: 25.1µM; HP1b chromo inh: 39.8µM; G9a block: 11.2µM; BAZ2B inh: 12.6µM; PLK1 PBD block: inactive

How did CC1CCN(S(=O)(=O)CCNC(=O)c2ccc(F)cc2)CC1 do in these assays?
VDR inhibitor: inactive; JMJD2A Tudor: inactive; HP1b chromo inh: inactive; G9a block: inactive[0.501 µM]; BAZ2B inh: inactive; PLK1 PBD block: inactive

How did CCc1cccc(C)c1NC(=O)C(CC)Sc1nncn2c1cc1occc12 (stereo not drawn) do in these assays?
VDR inhibitor: inactive; JMJD2A Tudor: inactive; HP1b chromo inh: inactive; G9a block: inactive; BAZ2B inh: inactive

What do the screens show for `CC(C)Cc1cc(C(=O)Nc2sc3c(c2C#N)CCC3)no1`?
VDR inhibitor: inactive; JMJD2A Tudor: inactive; HP1b chromo inh: inactive; G9a block: 44.7µM; BAZ2B inh: inactive; PLK1 PBD block: 23.8µM
